According to PubChem BioAssay:
Values without a mark were called inactive. How the calls were made is not given here.

Target: Pantothenate synthetase (Mycobacterium tuberculosis (strain ATCC 25618 / H37Rv)) (UniProt P9WIL5)
Test: Recombinant Mtb pantothenate synthetase (PanC) inhibitors, coupled enzyme, confirmatory (AID 375);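 further: 0% = full reaction with vehicle and 100% = no enzyme background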
Conditions: coupled enzyme assay; at 10 µM, hits give high values

Pantothenate synthetase (Mycobacterium tuberculosis (strain ATCC 25618 / H37Rv)), sequence (P9WIL5 whole entry, looked up): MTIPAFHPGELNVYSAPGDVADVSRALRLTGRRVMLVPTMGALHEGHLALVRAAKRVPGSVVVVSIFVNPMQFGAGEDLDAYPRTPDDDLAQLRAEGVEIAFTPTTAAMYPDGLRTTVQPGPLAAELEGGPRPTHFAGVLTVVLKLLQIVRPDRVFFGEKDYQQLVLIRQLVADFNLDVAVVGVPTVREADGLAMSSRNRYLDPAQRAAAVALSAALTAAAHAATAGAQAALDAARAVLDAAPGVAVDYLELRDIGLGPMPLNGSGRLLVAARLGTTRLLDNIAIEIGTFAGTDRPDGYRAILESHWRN

Compound | inhibition
COc1ccc(NC(=O)CSc2nc3c(c(=O)n2-c2ccccc2OC)SCC3)cc1 | 3%
CC(C)(C)n1ncc2c(=O)n(CC(=O)NCc3ccc(F)cc3)cnc21 | 4%
CCOC(=O)C(NC(=O)c1ccc(OC)cc1)(N1CCOCC1)C(F)(F)F (stereo unspecified) | 2%
O=C(c1ccc(Br)o1)N(c1ccc(Br)cc1)C1C=CS(=O)(=O)C1 (stereo unspecified) | 0%
O=C(Cn1cccc1)N1CCN(C(c2ccccc2)c2ccccc2)CC1 | 13%
COc1cccc(-c2nnc(SCC(=O)N3CCCc4ccccc43)o2)c1 | 0%
Cc1noc(NS(=O)(=O)c2ccc(N3C(=O)c4ccccc4C3=O)cc2)c1C | 3%
CCc1cc2c(=O)c(-c3nc4ccccc4[nH]3)coc2cc1OC(=O)N1CCOCC1 | 7%
O=C(O)C1CCCCC1C(=O)NCCc1ccccc1 (stereo unspecified) | 0%
CCOC(=O)C1CCN(c2c(NCCN3CCN(c4ccccc4)CC3)c(=O)c2=O)CC1 | 0%
CC1=C(C(=O)Nc2ccc(F)cc2)C(c2cccc(C)c2)n2nc(CCCO)nc2N1 (stereo unspecified) | 6%
CC1=Nn2c(nnc2-c2cc(-c3ccccc3)n[nH]2)SC1 | 0%
Cn1c(=O)n(C)c2cc(CNc3ccc(N4CCOCC4)c(C(=O)O)c3)ccc21 | 11%
CCOC(=O)/C=C1\SCC(=O)N1Cc1ccc(Br)cc1 | 0%
CCSC(SCC)[C@H](O)[C@@H](O)[C@H](O)[C@H](O)CO | 2%
CC(=O)OCC(=O)[C@H]1CC[C@H]2[C@@H]3CCC4=CC(=O)CC[C@]4(C)[C@H]3CC[C@]12C | 1%
